The compounds below were run against Solute carrier family 2, facilitated glucose transporter member 1 (Homo sapiens) (UniProt P11166) (assay: ST_JUDE_LEISH: Cytotoxicity at 2uM final concentration against transgenic Leishmania Mexicana promastigotes LmGLUT1 that are glucose transport deficient and complemented with the human glucose transporter GLUT1. Activity is measured by DNA content using SYBR green in vitro).
Assay type: functional

Sequence of Solute carrier family 2, facilitated glucose transporter member 1 (Homo sapiens) (P11166 whole entry): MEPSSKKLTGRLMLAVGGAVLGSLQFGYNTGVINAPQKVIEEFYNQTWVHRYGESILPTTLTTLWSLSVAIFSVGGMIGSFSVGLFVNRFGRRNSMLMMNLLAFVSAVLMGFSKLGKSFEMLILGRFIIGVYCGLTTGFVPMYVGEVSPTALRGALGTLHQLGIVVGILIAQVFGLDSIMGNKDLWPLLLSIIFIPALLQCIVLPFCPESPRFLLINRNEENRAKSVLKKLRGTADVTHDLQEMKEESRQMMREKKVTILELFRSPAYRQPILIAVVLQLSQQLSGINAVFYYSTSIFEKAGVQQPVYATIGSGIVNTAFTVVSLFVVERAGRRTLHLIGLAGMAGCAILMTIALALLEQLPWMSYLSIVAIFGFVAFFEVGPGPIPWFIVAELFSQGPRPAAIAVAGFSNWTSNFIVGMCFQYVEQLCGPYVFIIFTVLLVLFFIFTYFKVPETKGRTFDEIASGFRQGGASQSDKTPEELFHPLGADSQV

| Compound | inhibition |
| --- | --- |
| COc1ccc(-c2cccc(NC(=O)c3cccc(C#N)c3)c2)cc1CN1CCC(O)CC1 | 3.79% |
| Cc1cccc2nc(-c3cccc(-c4cccc(NC(=O)COc5ccccc5C(N)=O)c4)c3)[nH]c12 | -0.32% |
| CCN(CC)CCOc1ccc(C(O)(C#CC(O)(c2ccccc2)c2ccc(OCCN(CC)CC)cc2)c2ccccc2)cc1 (centres undefined) | -1.1% |
| CCOc1ccc2nc(NC(=O)c3csnn3)sc2c1 | 4.69% |
| O=C(c1ccccc1)N1CCC(CN2CCOC(c3ccccc3)(c3ccccc3)C2)CC1 | 3.71% |
| CCCCC(O)c1cc(O)c2c(c1)OC(C)(C)CC2C1=CCN(Cc2ccc3ccccc3c2)CC1 (centres undefined) | -0.53% |
| Cc1nn(C)cc1C(C)Nc1nncc(-c2ccc(C(F)(F)F)cc2)n1 (centres undefined) | 2.34% |
| O=C(C=Cc1cccc(F)c1)NC1CCC(CCN2CCc3ccc(-c4cnccn4)cc3CC2)CC1 (centres undefined) | 14.4% |
| CC(C)c1cc(Oc2c(I)cc(CCNC(=N)N)cc2I)ccc1O | -0.6% |
| O=[N+]([O-])c1cccc(CNCC2CCN(Cc3ccc4ccccc4c3)CC2)c1 | 16.5% |
| COc1cccc(NC(=O)Nc2cc(-c3ccc4[nH]ncc4c3)cc3c2CNC3=O)c1 | 2.19% |
| COc1ccccc1C(=O)N1CCN(Cc2cccs2)CC1 | 7.76% |
| O=S(=O)(Nc1ccc(CCN2CCC(N3CCCCC3)CC2)cc1)c1cccc2cccnc12 | 3.76% |
| CCC(CC)CN1C(=O)C(C)(c2ccccc2)N=C1N (centres undefined) | -1.13% |
| COc1cc2nc(N3CCN(C(=O)c4ccc(N(C(=O)OC(C)(C)C)C(=O)OC(C)(C)C)cc4)CC3)nc(N)c2cc1OC | -0.43% |
| COCCN1CCC(N(Cc2ccc(-c3ccc(C(F)(F)F)cc3)cc2)C(=O)Cn2c(CCc3cccc(F)c3F)cc(=O)c3c2CCC3)CC1 | -2.35% |
| O=C(Nc1cccc(C(F)(F)F)c1)c1cccc(S(=O)(=O)NC2CCCN(CC3CCCCC3)C2)c1 (centres undefined) | 0.39% |
| Cc1cc(-c2cccc3c(C(=O)N4CCc5cc6nccc(N7CCCN(C)CC7)c6cc54)cccc23)cc(C)n1 | -0.39% |
| CC(C)(C)NCCN(Cc1ccc(-c2ccc(C(F)(F)F)cc2)cc1)C(=O)Cn1c(SCc2ccc(F)cc2)nc(=O)c2c1CCC2 | 0.94% |
| COc1ccc2nccc([C@@H](O)CN3CCC(NC(=O)C(c4cccs4)N4CCN(c5ccc(F)cc5)CC4)CC3)c2c1 (some centres undefined) | 5% |
| N#Cc1cccc(CN2CCCN(Cc3cccc(C(=O)Nc4ccc(Cl)cc4)c3)CC2)c1 | 0.81% |
| CCC(O)c1ccc(Br)cc1NC(=O)c1cccc(Cl)c1 (centres undefined) | -1.21% |
| CC(CN1CCN(C)CC1)C(=O)Nc1cccc(-c2ccc(-c3nc4cc(C(F)(F)F)ccc4[nH]3)cc2)c1 (centres undefined) | 5.29% |
| O=C(NCc1ccccc1)NC1CCN(c2ccnc3cc(Cl)ccc23)C1 (centres undefined) | -2.48% |

What follows are compounds tested against Hexose transporter 1 (Plasmodium falciparum) (UniProt O97467) (assay: ST_JUDE_LEISH: Cytotoxicity at 2uM final concentration against transgenic Leishmania Mexicana promastigotes LmPfHT that are glucose transport deficient and complemented with the Plasmodium falciparum hexose transporter. Activity is measured by DNA content using SYBR green in vitro).
Assay type: functional

| Compound | inhibition |
| --- | --- |
| COc1ccccc1-n1ccnc1SCC(=O)Nc1cccc(C(F)(F)F)c1 | 1.61% |
| Cc1nc(Nc2ccc(F)cc2)nc(N2CCc3ccccc3[C@@H]2C)c1C | 5.21% |
| CCN(CC)CCON=Cc1cc(C)c2[nH]c3ccc(OCc4ccccc4)cc3c2c1C | 0.92% |
| Cc1cc(N[C@@H](CC(C)C)C(=O)Nc2ccccc2)nc(NCc2ccccc2C)n1 | 8.35% |
| O=C(Nc1ccc(Cl)cc1)Nc1ccc(-c2csc(-c3nc4ccccc4[nH]3)c2)cc1 | 1.1% |
| C[C@@H](NC(=O)c1nn(-c2ccc(Cl)cc2)c(=O)c2ccccc12)C(C)(C)C | 1.12% |
| O=C(NCC1CCCCC1)c1cc(=O)c2ccccc2o1 | 10.2% |
| O=C(NCCN1CCCc2ccccc21)C1CCN(c2nc(-c3ccc(Cl)cc3)no2)CC1 | 2.11% |
| O=C(c1cc(-c2ccccc2)n[nH]1)N1CCN(S(=O)(=O)c2ccc(Cl)s2)CC1 | 1.3% |
| O=C(/C=C/c1ccc(Cl)c(Cl)c1)NCCCCCN1CCC(NC(=O)Nc2cc(Cl)ccc2Cl)CC1 | 8.99% |
| COc1ccc2nccc([C@@H](O)CN3CCC(NCc4cc5ccccc5nc4O)CC3)c2c1 | 1.94% |
| CN(C)CCNC(=O)c1cc2c(-c3ccc(Cl)cc3)nn(C)c2s1 | 2.13% |
| COc1ccc2ncc(C)c(CCN3CCC(NCc4ccc5c(n4)NC(=O)CS5)CC3)c2c1 | 6.68% |
| Cc1ccc(N2C(N)=NC(N)=NC2c2ccccc2)cc1 (centres undefined) | 2.24% |
| O=C(NC1CC1c1ccccc1)N(CCCn1ccnc1)Cc1csc(-c2ccc(CNCc3ccccc3)cc2)n1 (centres undefined) | 1% |
| CCC1(C)CC(CCNCc2ccccc2O)(c2ccccc2OC)CCO1 (centres undefined) | -0.31% |
| COc1ccc(-c2cccc(NC(=O)c3cccc(C#N)c3)c2)cc1CN1CCC(O)CC1 | 3.97% |
| Cc1cccc2nc(-c3cccc(-c4cccc(NC(=O)COc5ccccc5C(N)=O)c4)c3)[nH]c12 | 3.3% |
| CCN(CC)CCOc1ccc(C(O)(C#CC(O)(c2ccccc2)c2ccc(OCCN(CC)CC)cc2)c2ccccc2)cc1 (centres undefined) | -2.58% |
| CCOc1ccc2nc(NC(=O)c3csnn3)sc2c1 | 3.55% |

| Compound | inhibition |
| --- | --- |
| O=C(c1ccccc1)N1CCC(CN2CCOC(c3ccccc3)(c3ccccc3)C2)CC1 | 3.92% |
| CCCCC(O)c1cc(O)c2c(c1)OC(C)(C)CC2C1=CCN(Cc2ccc3ccccc3c2)CC1 (centres undefined) | 1.5% |
| Cc1nn(C)cc1C(C)Nc1nncc(-c2ccc(C(F)(F)F)cc2)n1 (centres undefined) | 2.27% |
| O=C(C=Cc1cccc(F)c1)NC1CCC(CCN2CCc3ccc(-c4cnccn4)cc3CC2)CC1 (centres undefined) | 14.2% |
| CC(C)c1cc(Oc2c(I)cc(CCNC(=N)N)cc2I)ccc1O | -0.01% |
| O=[N+]([O-])c1cccc(CNCC2CCN(Cc3ccc4ccccc4c3)CC2)c1 | 3.55% |
| COc1cccc(NC(=O)Nc2cc(-c3ccc4[nH]ncc4c3)cc3c2CNC3=O)c1 | 2.02% |
| COc1ccccc1C(=O)N1CCN(Cc2cccs2)CC1 | 7.28% |
| O=S(=O)(Nc1ccc(CCN2CCC(N3CCCCC3)CC2)cc1)c1cccc2cccnc12 | 3.39% |
| CCC(CC)CN1C(=O)C(C)(c2ccccc2)N=C1N (centres undefined) | -0.03% |
| COc1cc2nc(N3CCN(C(=O)c4ccc(N(C(=O)OC(C)(C)C)C(=O)OC(C)(C)C)cc4)CC3)nc(N)c2cc1OC | -0.06% |
| COCCN1CCC(N(Cc2ccc(-c3ccc(C(F)(F)F)cc3)cc2)C(=O)Cn2c(CCc3cccc(F)c3F)cc(=O)c3c2CCC3)CC1 | -0.63% |
| O=C(Nc1cccc(C(F)(F)F)c1)c1cccc(S(=O)(=O)NC2CCCN(CC3CCCCC3)C2)c1 (centres undefined) | 0.03% |
| Cc1cc(-c2cccc3c(C(=O)N4CCc5cc6nccc(N7CCCN(C)CC7)c6cc54)cccc23)cc(C)n1 | 1.02% |
| CC(C)(C)NCCN(Cc1ccc(-c2ccc(C(F)(F)F)cc2)cc1)C(=O)Cn1c(SCc2ccc(F)cc2)nc(=O)c2c1CCC2 | 1.75% |
| COc1ccc2nccc([C@@H](O)CN3CCC(NC(=O)C(c4cccs4)N4CCN(c5ccc(F)cc5)CC4)CC3)c2c1 (some centres undefined) | 3.71% |
| N#Cc1cccc(CN2CCCN(Cc3cccc(C(=O)Nc4ccc(Cl)cc4)c3)CC2)c1 | 0.19% |
| CCC(O)c1ccc(Br)cc1NC(=O)c1cccc(Cl)c1 (centres undefined) | 1.01% |
| CC(CN1CCN(C)CC1)C(=O)Nc1cccc(-c2ccc(-c3nc4cc(C(F)(F)F)ccc4[nH]3)cc2)c1 (centres undefined) | 4.14% |
| O=C(NCc1ccccc1)NC1CCN(c2ccnc3cc(Cl)ccc23)C1 (centres undefined) | 0.99% |
